Screens deposited in PubChem BioAssay by National Center for Advancing Translational Sciences (NCATS).
NPSR antag: qHTS Assay for Antagonists of the Neuropeptide S Receptor: cAMP Signal Transduction. CHO-NPSR cells, cAMP TR-FRET, antagonist mode. 220,000 compounds, 1% hits. AID 1461, 2008. Potency, µM (titrated, usually from 38.3 µM), actives largely listed as inhibitors; also: nearly all actives have a fitted effect of over 50% in size
Target sequence (Q6W5P4 whole entry, looked up): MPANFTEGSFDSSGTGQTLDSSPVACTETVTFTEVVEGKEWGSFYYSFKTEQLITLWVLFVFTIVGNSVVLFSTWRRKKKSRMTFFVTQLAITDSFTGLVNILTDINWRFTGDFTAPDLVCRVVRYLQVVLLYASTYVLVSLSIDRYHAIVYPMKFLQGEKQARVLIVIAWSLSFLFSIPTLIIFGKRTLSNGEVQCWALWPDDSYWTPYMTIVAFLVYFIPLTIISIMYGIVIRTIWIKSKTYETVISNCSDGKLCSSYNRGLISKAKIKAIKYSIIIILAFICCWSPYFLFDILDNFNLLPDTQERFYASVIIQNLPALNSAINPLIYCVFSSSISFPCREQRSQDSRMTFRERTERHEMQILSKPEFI
RXFP1 agonist: qHTS Assay for Agonists of the Relaxin Receptor RXFP1; Relaxin receptor 1 (Homo sapiens), Q9HBX9; HEK293T-RXFP1 cAMP TR-FRET, 30 min; response scale: percent of porcine relaxin response, buffer zero; Potency, µM (series often up to 57.5 µM), usual class: activators; 370,000 compounds, 0.3% hits; AID 2676, 2010; also: nearly all actives have a fitted effect of over 60% in size
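HEK293T cells stably expressing RXFP1 were pretreated with the PDE4 inhibitor Ro 20174, exposed to compounds for 30 min at 37C, lysed, and cAMP was read by TR-FRET. Data normalized to buffer (basal) and 29 nM porcine relaxin (100%).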
RXFP1 antag: qHTS Assay for Antagonists of the Relaxin Receptor RXFP1 | HEK293-RXFP1, relaxin-stimulated cAMP HTRF, 30 min; stronger effect = lower value | activity change, negative = inhibition, % at 57.5 µM | AID 1259400, 2018 | 350,000 compounds, 0.59% hits;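 active = activity change of -60% or lower, but not beyond a set lower limit; inconclusive = change between -60% and -40%, or beyond the set limit; inactive = change above -40%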
BRCA1 expr act: qHTS Assay to Identify Small Molecule Activators of BRCA1 Expression. AID 624202, 2012. Potency, µM (series often up to 46.1 µM), usual class: activators. MCF7-BRCA1-FFLuc reporter, luminescence, 48 h; response scale: scaled: vehicle 0%, 10 µM genistein 100%. 380,000 compounds, 1.1% hits; also: nearly all actives have a fitted effect of over 80% in size
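Luminescence from a BRCA1-driven firefly luciferase in MCF7 cells was the read-out, taken 15 min after substrate addition following 48 h compound exposure at 37 °C. Data were normalized to a 10 microM genistein control and DMSO vehicle.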
Giardia killer: Small Molecules that selectively kill Giardia lamblia: qHTS; Giardia lamblia trophozoite viability; activity change, % at 7.66 µM, hits read low; 340,000 compounds, 0.15% hits; AID 540267, 2011; in the data active = activity change below about -80%; inconclusive = between about -30% and that limit;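 also: parasites exposed to compound for two days anaerobically before the ATP read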
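Each well holds 100 Giardia trophozoites and compound. After two days (48 hrs) at 37 deg C in anaerobic conditions, ATP is quantified by luminescence.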
IL2 activator: qHTS of IL-2 Activators | IL-2 activation reporter assay, cell-based qHTS; stimulated with anti-CD3/CD4/CD28 beads; in transgenic mouse T cells | 360,000 compounds, 0.065% hits | activation, % (series mostly up to about 46 µM); in the data active = activation above about 50%; inconclusive = mostly about 30% to 49%
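Readout is EGFP and DsRed signal by fluorescent plate cytometry after 18 h at 37 degrees C. Transgenic mouse T cells (750/well) received compound for 60 min before bead stimulation (anti-CD3, anti-CD4, anti-CD28); memory T cells served as non-tolerant control.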
Large screens that a line does not name were inactive; ! = repeats disagree. Sampled rows, rich in hits. Any-hit rate of the full collection: about 1.9%. Unless noted, calls follow the shape of the dose curve; as a rule, active = well fitted curve in the direction sought with a large enough effect; inconclusive = small, poorly fitted or top-dose-only effect, or another doubt; inactive = no such curve, though single readings can be large; an effect the other way counts as inactive or inconclusive.

COc1ccc(NC(=O)CSc2nnnn2C)cc1S(=O)(=O)N1CCCCC1	RXFP1 antag -82 (no result: NPSR antag)
O=C(c1cc2ccccc2[nH]1)c1cc2cc(O)ccc2[nH]1	none (no result: NPSR antag, RXFP1 agonist, RXFP1 antag, Giardia killer, IL2 activator)
O=[N+]([O-])c1cccc(-c2ccc(C(=S)N3CCOCC3)o2)c1	BRCA1 expr act 4.5µM
CC(=O)Nc1ccc(N2CCN(C(=O)c3cccs3)CC2)cc1	none
O=S(=O)(c1cccc(-c2nc3ccccc3s2)c1)N1CCCC1	none
COc1cc(Cl)ccc1OCc1cc(C(=O)N2CCN(C)C(=O)[C@@H]2C)no1	BRCA1 expr act 10µM (no result: NPSR antag, RXFP1 agonist, Giardia killer)
COc1cccc(C(=O)NCCSc2ccc(F)cc2)c1	BRCA1 expr act 11µM
NC(=O)N[C@@H](CCC(=O)O)C(=O)O	none (no result: NPSR antag, RXFP1 agonist, BRCA1 expr act, Giardia killer, IL2 activator)
CCOc1ccc(CNCc2c(C(=O)O)c(C)n(Cc3ccc(C)cc3)c2C)cc1	none (no result: NPSR antag, BRCA1 expr act, Giardia killer, IL2 activator)
COc1ccc(CCC(=O)N2CCN(C3CCCCC3)CC2)cc1	none
CCCc1nc2ccc(C)cn2c1Cc1ccccc1	BRCA1 expr act inconclusive (no result: NPSR antag, RXFP1 agonist, RXFP1 antag, Giardia killer)
COc1cc(NC(=O)C2Cc3ccccc3N2C(=O)c2ccccc2)cc(OC)c1 (stereo not given)	none (no result: NPSR antag, BRCA1 expr act, Giardia killer, IL2 activator)
CC1(C)CC(NC(=O)c2sc3cc(Cl)ccc3c2Cl)CC(C)(C)N1	RXFP1 antag -60.0
NS(=O)(=O)c1cccc(NC(=O)CCSc2ccccc2Cl)c1	BRCA1 expr act 10µM
O=C(Nc1ncccn1)c1ccc([N+](=O)[O-])o1	RXFP1 agonist 18µM, Giardia killer -93
Cc1ccnc(NC(=O)c2ccc([N+](=O)[O-])o2)c1	Giardia killer inconclusive
CN1CC=C2C(C#N)=C(N)C(C#N)(C#N)[C@H](c3cccc(Cl)c3)C2C1 (stereo not given in full)	none
CCN(CC)CCOc1ccc(C(O)(Cc2ccc(Cl)cc2)c2ccc(C)cc2)cc1 (stereo not given)	RXFP1 antag -91.2 (no result: NPSR antag, RXFP1 agonist, BRCA1 expr act, Giardia killer, IL2 activator)
O=C(c1cnn(-c2ccccc2)c1)c1cc(F)ccc1O	BRCA1 expr act 10µM (no result: NPSR antag)
COc1cccc(C(=O)N2c3nc(-c4ccco4)nn3C3(CCCCC3)[C@@H]3CCCC[C@@H]32)c1	RXFP1 antag -65 (no result: NPSR antag, BRCA1 expr act, Giardia killer, IL2 activator)
COc1ccc(-c2coc3cc(O)ccc3c2=O)cc1OC	BRCA1 expr act inconclusive
CNC(=O)c1cc(-c2cccs2)on1	none (no result: NPSR antag, RXFP1 agonist, RXFP1 antag, Giardia killer, IL2 activator)
COc1ccc(C(=O)Nc2nc3ccc(S(C)(=O)=O)cc3s2)cc1	NPSR antag inconclusive, RXFP1 agonist inconclusive
O=C(Nc1nccs1)c1cncc(Br)c1	BRCA1 expr act 3.5µM
CN(C)c1cccc(C(=O)Nc2ccc(N3CCOCC3)cc2)c1	BRCA1 expr act 11µM, Giardia killer inconclusive
COCCN(CCOc1cc(C)cc(C)c1)Cc1ccc(Cl)cc1	none (no result: NPSR antag)
CCOCCCNC(=O)c1ccc(-n2c(=S)[nH]c3ccccc3c2=O)cc1	RXFP1 antag -90
COC(=O)CSc1nc(N)c(C#N)c(-c2ccc(O)cc2)c1C#N	none
Cc1ccc(S(=O)(=O)N2CCN(c3nc(-c4cccs4)nc4cccnc34)CC2)cc1	none (no result: NPSR antag, RXFP1 agonist, RXFP1 antag, IL2 activator)
COc1ccc(-c2nn3c(-c4cc(-c5ccccc5)n[nH]4)nnc3s2)cc1OC	none (no result: NPSR antag, RXFP1 agonist, RXFP1 antag, IL2 activator)
CCN(CC)C(=O)C1CN2CCc3cc(OC)c(OC)cc3C2CC1OC(C)=O (stereo not given)	none (no result: NPSR antag, RXFP1 agonist, BRCA1 expr act, Giardia killer, IL2 activator)
Cc1ccc(S(=O)(=O)N2CCN(c3nc(-c4cnccn4)nc4ccccc34)CC2)cc1	none (no result: NPSR antag, RXFP1 agonist, RXFP1 antag, IL2 activator)
N#CCCN1CCN(C(=S)c2ccc(-c3cccc(Cl)c3)o2)CC1	BRCA1 expr act 10µM
CC(C)c1ccc(-c2c(C#N)c(N)nc(SCC(=O)N3CCCCC3)c2C#N)cc1	NPSR antag 10µM, RXFP1 agonist 22.4µM
CC(=O)O[C@@H]1C(=O)O[C@H]2[C@@H]1OC(=O)[C@@H]2OC(C)=O	none (no result: NPSR antag, RXFP1 agonist, BRCA1 expr act, Giardia killer, IL2 activator)
CC1CCN(C(=O)CSCc2ccc(Cl)cc2)CC1	BRCA1 expr act 2.8µM
COC(=O)C1=C(C)N(c2ccc(C)c(C)c2)/C(=C/c2ccco2)C1=O	IL2 activator 71
Nc1ccc(C(=O)OCC(O)CO)cc1 (stereo not given)	none (no result: NPSR antag, RXFP1 agonist, BRCA1 expr act, Giardia killer, IL2 activator)
Cc1ccc(/C=C/C(=O)Nc2ncc(C)s2)o1	BRCA1 expr act 3.2µM
CCOC(=O)c1c(CSC(=N)N)n(-c2ccc(C)cc2)c2cc(Br)c(OC(C)=O)cc12	NPSR antag 10µM (no result: RXFP1 antag)
COc1ccc(-c2nsc(NC(=O)c3ccccc3Br)n2)cc1	none (no result: NPSR antag, BRCA1 expr act, Giardia killer, IL2 activator)
O=C(c1ccc(-c2ccc([N+](=O)[O-])cc2)o1)N1CCCCCCC1	RXFP1 antag -71 (no result: NPSR antag)
Cc1ccc(C(=O)c2c3ccc(C(F)(F)F)cc3[n+]([O-])n2CCCC(N)=O)cc1	none (no result: NPSR antag, RXFP1 antag)
CCCC1(c2ccccc2)NC(=O)N(CC(=O)Nc2sc(-c3ccccc3)cc2C(=O)OCC)C1=O (stereo not given)	NPSR antag inconclusive, RXFP1 agonist 28µM
CCOc1ccc(NC(=O)c2ccc(F)cc2F)cc1	BRCA1 expr act 11.2µM (no result: NPSR antag, RXFP1 agonist, RXFP1 antag)
Cc1ccc(/C=C/C(=O)Nc2ccc(N(C)C)cc2)o1	BRCA1 expr act 4µM
O=C(Nc1ccc(N2CCOCC2)cc1)c1cccc(-n2cnnc2)c1	none (no result: NPSR antag)
Nc1cc(=O)[nH]c2c1CCC2	none (no result: NPSR antag, RXFP1 agonist, RXFP1 antag, Giardia killer, IL2 activator)
COc1cccc(C(=O)NNC(=O)C(=O)Nc2ccc(C)cc2)c1	none (no result: NPSR antag)
